Screening data as filed in PubChem.
Compounds with a hit are over-represented: about 4% of the library has one in this group of screens.
GDH-TPI counter: inhibits GDH-TPI coupling enzymes, artifact for Mtb FBA screen | 360,000 tested, 1.2% active | AID 588335 | GDH-TPI coupled enzyme counterscreen, NADH absorbance | inhibition, % at 4.8 µM; in the data active means inhibition above about 30%
RecA intein inh: Mtb RecA intein splicing inhibition; P9WHJ3; cell-free RecA intein splicing, fluorescence; inhibition, % (no concentration beside the values); 290,000 tested, 0.75% active; AID 2221; in the data active means inhibition above about 30%; inconclusive means no clear call, values can overlap the other calls
Mtb UGM inh: inhibitors of M. tuberculosis UDP-galactopyranose mutase. P9WIQ1. purified UGM, fluorescence polarization probe displacement. inhibition, % at 10 µM. 320,000 tested, 0.06% active; in the data active means inhibition above about 10%, passing the limit was not always enough; inconclusive means no clear call, values can overlap the other calls
Target sequence (P9WIQ1 whole entry, looked up): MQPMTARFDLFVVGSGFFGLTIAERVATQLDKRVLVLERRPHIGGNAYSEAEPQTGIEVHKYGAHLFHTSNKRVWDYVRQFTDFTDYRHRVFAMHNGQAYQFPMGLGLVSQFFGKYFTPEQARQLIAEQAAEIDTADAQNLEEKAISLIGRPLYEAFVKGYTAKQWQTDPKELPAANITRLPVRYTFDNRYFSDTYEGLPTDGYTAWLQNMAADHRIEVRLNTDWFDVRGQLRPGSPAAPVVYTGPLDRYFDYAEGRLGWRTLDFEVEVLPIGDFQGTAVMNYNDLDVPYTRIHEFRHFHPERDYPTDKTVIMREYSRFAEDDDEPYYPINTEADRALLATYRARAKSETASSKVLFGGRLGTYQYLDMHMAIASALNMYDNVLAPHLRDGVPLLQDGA
Rv3671c inh: Rv3671c (M. tuberculosis) protease inhibition. 320,000 tested, 0.048% active. AID 2606. P9WHR9. inhibition, % at 5.96 µM; in the data active means inhibition above about 38%;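 further: extracellular domain of Rv3671c used as enzyme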
FBA Mtb inh: inhibits M. tuberculosis FBA enzyme. P9WQA3. purified M. tuberculosis FBA, fluorescence read-out. inhibition, % at 1 µM. 360,000 tested, 2.3% active. AID 588726; in the data active means inhibition above about 27%
Mtb betalactam: beta-lactam sensitization of Mtb H37Rv; M. tuberculosis H37Rv growth with meropenem, percent inhibition; inhibition, % at 25 µM; 330,000 tested, 0.27% active;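 further: growth measured after seven days incubation then overnight dye step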
GFP chromophore: counter-screen GFP chromophore formation inhibition | shares compounds with RecA intein inh | cell-free GFP chromophore formation, fluorescence | 2,100 tested, 83% active | EC50, µM
Large screens that a line does not name were inactive (follow-up assays come after a bar, where shown). Unless noted, how the calls were made is not given here.

CC[C@]1(C(=O)OC)[C@H]2C(=O)N(C)C(=O)[C@H]2[C@H]2CN=C(SC)N21	none (no result: RecA intein inh, Mtb UGM inh, Rv3671c inh, Mtb betalactam)
C=CCn1c(-c2ccc(OC)cc2)csc1=Nc1c(C)n(C)n(-c2ccccc2)c1=O	none
COc1ccc(N2CCN(S(=O)(=O)CCNC(=O)C3CC3)CC2)cc1	none
CCCc1[nH]nc2c1C(c1cc(OC)cc(OC)c1)C(C#N)=C(N)O2 (stereo unspecified)	RecA intein inh 44 | GFP chromophore 4
Cc1c(C(=O)NN2CCCCC2)nn(-c2ccc(Cl)cc2Cl)c1-c1ccc(I)cc1	none (no result: GDH-TPI counter, FBA Mtb inh)
CCCCN(CC)CCCNC(=S)Nc1ccc2nc(N3CCN(C)CC3)cc(C)c2c1	none
O=C(c1ccc(N2CCN(CCO)CC2)nc1)N1CCOCC1	RecA intein inh 37 | GFP chromophore inactive
O=C(CCN1C(=O)/C(=C/c2cccs2)SC1=S)Nc1ccc(C(=O)O)c(O)c1	RecA intein inh 44.1 | GFP chromophore 30.9
Cc1cccc(CN2CCN(C3CN(Cc4ccc([N+](=O)[O-])cc4)S(=O)(=O)C3)CC2)c1 (stereo unspecified)	none (no result: GDH-TPI counter, RecA intein inh, Mtb UGM inh, Rv3671c inh, Mtb betalactam)
CCOC(=O)c1c(C)sc2c1N(C(=O)CCl)c1cc(Cl)ccc1S2	RecA intein inh 55 | GFP chromophore 1.6
CCc1nnc(NS(=O)(=O)c2ccc(NC(=S)NC(=O)/C=C/c3ccc(C(C)C)cc3)cc2)s1	GDH-TPI counter 32, RecA intein inh 36 | GFP chromophore 13
CCOC(=O)c1c(NC(=S)N2CCOCC2)sc2c1CCN(C(=O)OCC)C2	RecA intein inh 39 | GFP chromophore 33
CCOC(=O)c1nnn(-c2nonc2-n2cccc2)c1CCl	RecA intein inh 70 | GFP chromophore 12
CCOC(=O)Cn1ncc2c3ccccc3n(CC(=O)OCC)c2c1=O	none
COc1ccc(NC(=O)CSc2c3c(nc4cc(Cl)ccc24)CCCC3)cc1OC	none | GFP chromophore 29
Cc1ccc(C)c(OCCC(=O)OCC(=O)Nc2cc(S(=O)(=O)N3CCCCC3)ccc2C)c1	none (no result: RecA intein inh)
COc1ccc(N(C(=O)CCl)C(C(=O)NCCc2ccccc2)c2cccs2)cc1Cl (stereo unspecified)	RecA intein inh 77 | GFP chromophore 0.96
CCOC(=O)C1CCC2(CC1)C(C#N)=C(N)Oc1n[nH]c(C)c12 (stereo unspecified)	RecA intein inh 79 | GFP chromophore inactive
C=CCNC(=O)/C(=C/c1ccco1)NC(=O)c1ccc(Br)o1	none
CC(C)(C)c1ccc(SCCc2cccnc2)cc1	none
COc1ccc(C2(C(=O)Nc3ccc(C)c(C)c3)CCOCC2)cc1	none
COc1ccccc1Cn1c(=S)[nH]c2cc(C(=O)N3CCCC(C)C3)ccc2c1=O (stereo unspecified)	none (no result: RecA intein inh, Mtb UGM inh, Rv3671c inh, Mtb betalactam)
CNC(=O)C1CCC(=O)N1Cc1c[nH]c2ccccc12 (stereo unspecified)	none (no result: GDH-TPI counter, RecA intein inh, Mtb UGM inh, Rv3671c inh, Mtb betalactam)
COC(=O)c1ccccc1OC(=O)c1ccc(Br)o1	RecA intein inh 38.4 | GFP chromophore inactive
CN(C)NC(=O)C12CCC(C)(C(=O)O1)C2(C)C (stereo unspecified)	none
CCC(C)n1c(=N)c(C#N)cc2c(=O)n3cc(C)ccc3nc21 (stereo unspecified)	none
O=C(Nc1ncc([N+](=O)[O-])s1)c1ccco1	RecA intein inh 31, Mtb betalactam inconclusive | GFP chromophore 21
COc1ccc2nc(N)sc2c1	none
O=C(/C=C/c1ccccc1)Nc1ccc2c(c1)C(=O)NC2=O	none
COc1ccc(C2=NN(C(=O)/C=C/c3ccccc3)C(c3ccccc3)C2)c(OC(C)=O)c1 (stereo unspecified)	RecA intein inh 35.7 | GFP chromophore inactive
O=C(CSc1ncccc1-c1nc2ccccc2[nH]1)NCc1ccco1	none
C/C(=N\NC(=O)CC#N)c1cc2ccccc2oc1=O	RecA intein inh 86.2 | GFP chromophore 12.9
CCCCCCCCCCOC(=O)Cn1c(COc2ccccc2)[n+](C)c2ccccc21	RecA intein inh 47 | GFP chromophore 12
COc1ccc(CN2CCNC(=O)C2CC(=O)N(C)C2CCOCC2)c(F)c1 (stereo unspecified)	none
Cc1ccc(NC(=O)NC(=O)COC(=O)c2ccc(O)cc2O)c(C)c1	none (no result: RecA intein inh, Mtb UGM inh, Rv3671c inh, Mtb betalactam)
CC(C)[n+]1ccn(C2=C([O-])c3ccccc3C(=O)/C2=N\S(=O)(=O)c2ccccc2)c1	RecA intein inh 31 | GFP chromophore 21
c1ccc(Nc2nc(NCc3ccco3)c3ccccc3n2)cc1	RecA intein inh 38 | GFP chromophore 26
Cc1cc(C)c[n+](C2=C([O-])c3ccccc3C(=O)/C2=N\S(=O)(=O)c2cccs2)c1	none
COc1cc(C(c2c(C)[nH][nH]c2=O)c2c(C)[nH][nH]c2=O)cc(Br)c1OC	RecA intein inh 99 | GFP chromophore 0.63
C/C(CC(=O)Nc1ccccn1)=N\NC(=O)c1ccccc1	none (no result: GDH-TPI counter, FBA Mtb inh)
CCCc1[nH]nc2c1C(c1cccc(OC(=O)c3ccco3)c1)C(C#N)=C(N)O2 (stereo unspecified)	RecA intein inh 59 | GFP chromophore 18
COc1ccc(CC(=O)NCC2CCCN(Cc3cc(OC)cc(OC)c3)C2)cc1 (stereo unspecified)	none
O=C1CCCC2=C1C1(O)C(=O)c3ccccc3C1(O)O2 (stereo unspecified)	RecA intein inh 88.5 | GFP chromophore 10.2
COc1ccc(NC(=O)/C(Cl)=C(/Cl)S(=O)(=O)Cc2ccccc2)cn1	RecA intein inh 76.4 (no result: Mtb UGM inh, Rv3671c inh, Mtb betalactam) | GFP chromophore 7.45
N#C/C(=C\c1cccnc1)C(=O)Nc1ccc(O)cc1F	none
O=C(c1cccc(C(F)(F)F)c1)C1CCCN(Cc2ncc[nH]2)C1 (stereo unspecified)	RecA intein inh 38 | GFP chromophore inactive
OC[C@@H]1CN(Cc2cccs2)C[C@H](n2cnc3c(NCc4ccco4)ncnc32)O1	none (no result: RecA intein inh, Mtb UGM inh, Rv3671c inh, Mtb betalactam)
CCc1ccccc1NC(=O)CN1CCN(CC(=O)Nc2ccc3c(c2)OC2(CCCCC2)O3)CC1	none (no result: RecA intein inh, Mtb UGM inh, Rv3671c inh, Mtb betalactam)
CC1=C(C)/C(=N\OC(=O)/C=C/c2ccccc2)C=CC1=O	RecA intein inh 37.6 | GFP chromophore inactive
O=C(CCl)NC(=O)NC12CC3CC(CC(C3)C1)C2	RecA intein inh 58.7 | GFP chromophore 28.7
COC(=O)C(C#N)C(c1cccnc1)c1c(C)[nH][nH]c1=O (stereo unspecified)	RecA intein inh 85 | GFP chromophore 7.8
COc1cc2ccc(C(=O)O)cc2cc1OC	none (no result: RecA intein inh, Mtb UGM inh, Rv3671c inh, Mtb betalactam)
Cc1ccc(C(=O)OCn2ncc(Cl)c(Cl)c2=O)cc1	RecA intein inh 74.9 | GFP chromophore 6.36
COc1cc(NC(C)CCCN)c2ncccc2c1 (stereo unspecified)	RecA intein inh 90 | GFP chromophore 13
